Records with an inconclusive call do not appear. Activity calls are given as the source filed them. Unless noted, the call rests on the fitted dose curve; in most records, active means well fitted curve in the direction sought with a large enough effect in the repeat runs; inconclusive means weak or mixed curves; inactive means no such curve, though single readings can be large; an effect the other way counts as inactive or inconclusive.
What was measured:
[1] = A CellTox Green Cytotoxicity Assay to monitor cytotoxicity in HEK293 cells - 32 hour (AID 1224881); further: nearly all actives have a fitted effect of over 40% in size
Method in brief: (§1)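 Read-out: fluorescence of a cell-impermeant cyanine dye staining DNA of dead cells, proportional to cytotoxicity. HEK293, 600 cells/well with reagent, compound (23 nL DMSO) added after 5 h; reads at 0, 8, 16, 24, 32, 40 h.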

[2] = A CellTox Green Cytotoxicity Assay to monitor cytotoxicity in HepG2 cells - 0 hour (AID 1224882); further: nearly all actives have a fitted effect of over 35% in size
Method in brief: (§2)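 HepG2, 600 cells/well premixed w/ CellTox Green; 5 h settle, 37 C/5% CO2; pintool cpd add (DMSO); 37 C, 40 h; fluorescence read at 0, 8, 16, 24, 32, 40 h.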

[3] = A CellTox Green Cytotoxicity Assay to monitor cytotoxicity in HepG2 cells - 32 hour (AID 1224883); further: nearly all actives have a fitted effect of over 50% in size
Method in brief: as §2

[4] = A CellTox Green Cytotoxicity Assay to monitor cytotoxicity in HEK293 cells - 8 hour (AID 1224884); further: nearly all actives have a fitted effect of over 35% in size
Method in brief: as §1

[5] = qHTS RealTime-Glo MT Cell Viability Assay in HepG2 cells - 16 hour (AID 1224885); further: nearly all actives have a fitted effect of over 50% in size
Method in brief: (§3)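 Compound treatment began 5 h after plating HepG2 cells (600/well) with NanoLuc luciferase and prosubstrate. Plates stayed at 37 C for 40 h; luminescence was captured at six time points, 0 h through 40 h.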

[6] = qHTS RealTime-Glo MT Cell Viability Assay in HEK293 cells - 24 hour (AID 1224886); further: top concentration of the series differs between compounds; nearly all actives have a fitted effect of over 50% in size
Method in brief: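 Quantitative high-throughput screen of the Tox21 10K library in HEK293: cells and RealTime-Glo reagents plated together, compound added at 5 h, luminescence monitored through 40 h at 37 C.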

[7] = qHTS RealTime-Glo MT Cell Viability Assay in HEK293 cells - 8 hour (AID 1224887); further: top concentration of the series differs between compounds; nearly all actives have a fitted effect of over 50% in size
Method in brief: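 Luminescence readout at each listed time point; HEK293, 600 cells/well, RealTime-Glo MT reagent added with cells; compounds pinned (23 nL in DMSO) after 5 h at 37 C; continuous culture at 37 C.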

[8] = A CellTox Green Cytotoxicity Assay to monitor cytotoxicity in HEK293 cells - 16 hour (AID 1224888); further: nearly all actives have a fitted effect of over 35% in size
Method in brief: as §1

[9] = qHTS RealTime-Glo MT Cell Viability Assay in HepG2 cells - 0 hour (AID 1224889); further: nearly all actives have a fitted effect of over 50% in size
Method in brief: as §3

[10] = A CellTox Green Cytotoxicity Assay to monitor cytotoxicity in HepG2 cells - 8 hour (AID 1224890); further: nearly all actives have a fitted effect of over 45% in size
Method in brief: as §2

[11] = qHTS assay to identify small molecule antagonists of the androgen receptor (AR) signaling pathway using the MDA cell line in the presence of 0.5 nM R1881 - cell viability counter screen (AID 1259242); further: nearly all actives have a fitted effect of over 45% in size
Method in brief: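 Live-cell protease fluorescence, CellTiter-Fluor, 30 min at 37C. Cells: MDA-kb2, 3,000/well, preincubated 5 hr. Compounds plus 0.5 nM R1881 final, 16 hr, 37C, 0% CO2.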

[12] = target: Estrogen receptor (Homo sapiens) (UniProt P03372); assay: qHTS assay to identify small molecule antagonists of the estrogen receptor alpha (ER-alpha) signaling pathway using the BG1 cell line in the presence of 0.1 nM 17-beta-estradiol (AID 1259244); further: nearly all actives have a fitted effect of over 50% in size
Method in brief: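 Luminescence after ONE-Glo (30 min, room temperature) measured ERE-luciferase activity in VM7Luc4E2 cells treated 22 h with compound and 0.1 nM final 17beta-estradiol as stimulator.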

[13] = qHTS assay to identify small molecule HDAC inhibitors (AID 1259364);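 further: wild-type HCT-116 cells with endogenous class I/II HDAC activity; top concentration of the series differs between compounds; nearly all actives have a fitted effect of over 45% in size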
Method in brief: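 HCT-116 (wild type), 1,500 cells/well, overnight; compound 2 hr 37C 5% CO2; HDAC-Glo I/II reagent 30 min RT; luminescence readout.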

[14] = qHTS assay to identify small molecule HDAC inhibitors - cell viability counter screen (AID 1259365)
Method in brief: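 CellTiter-Glo luminescence (30 min, room temperature) reported viability after a 2 h compound exposure at 37 C. Cells: wild-type HCT-116, 1,500 per well, seeded the night before.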

[15] = qHTS assay to identify small molecule agonists of the sonic hedgehog signaling (Shh) pathway - cell viability counter screen (AID 1259366); further: nearly all actives have a fitted effect of over 50% in size
Method in brief: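 Cytotoxicity counter screen: CellTiter-Fluor reagent added after 23 h compound exposure, then 1 h at 37C and fluorescence read. Cells were 3T3 Gli1-Luc, seeded 2,000 per well and dosed 4 h post-plating.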

[16] = qHTS assay to identify small molecule antagonists of the sonic hedgehog signaling (Shh) pathway - cell viability counter screen (AID 1259367); further: nearly all actives have a fitted effect of over 55% in size
Method in brief: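 Tox21 library chemicals were tested on a Gli1-Luc NIH/3T3 clone (2,000 cells/well) stimulated by conditioned medium; viability was quantified as fluorescence from CellTiter-Fluor reagent added at 23 hr.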

[17] = qHTS assay to identify small molecule agonists of the sonic hedgehog signaling (Shh) pathway (AID 1259368; calls by dose curve;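 further: NIH/3T3-derived 3T3Gli1-Luc cells carrying a stable Gli1-driven firefly luciferase reporter; series mostly up to about 92 µM; nearly all actives have a fitted effect of over 15% in size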)
Method in brief: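 Read-out: firefly luciferase luminescence from a Gli1 response element reporter stably integrated in NIH/3T3-derived 3T3Gli1-Luc cells, measured 30 min at room temperature after reagent addition. Compound exposure lasted 24 hr at 37 C, 5% CO2.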

[18] = qHTS assay to identify small molecule antagonists of the estrogen receptor alpha (ER-alpha) signaling pathway using the BG1 cell line in the presence of 0.1 nM 17-beta-estradiol - cell viability counter screen (AID 1259241); further: nearly all actives have a fitted effect of over 40% in size
Method in brief: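 Cytotoxicity counter-screen: live-cell protease activity measured by fluorescence (30 min reagent step) in the same wells. Cells were VM7Luc4E2 with endogenous ER-alpha and ERE-driven luciferase, treated 22 hr at 37C alongside 0.1 nM 17beta-estradiol final.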

[19] = qHTS assay to identify small molecule phospholipidosis (PLD) inducers (AID 1259344; active means well fitted curve in the direction sought with a large enough effect; an effect the other way counts as inactive or inconclusive)
Method in brief: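 Image-based: LipidTOX Red pit count/intensity per well and per cell; HepG2, 24 h compound at 37 C, PFA fixation, Hoechst counterstain.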

Measured: Potency

Estrogen receptor (Homo sapiens), sequence (P03372 whole entry, looked up): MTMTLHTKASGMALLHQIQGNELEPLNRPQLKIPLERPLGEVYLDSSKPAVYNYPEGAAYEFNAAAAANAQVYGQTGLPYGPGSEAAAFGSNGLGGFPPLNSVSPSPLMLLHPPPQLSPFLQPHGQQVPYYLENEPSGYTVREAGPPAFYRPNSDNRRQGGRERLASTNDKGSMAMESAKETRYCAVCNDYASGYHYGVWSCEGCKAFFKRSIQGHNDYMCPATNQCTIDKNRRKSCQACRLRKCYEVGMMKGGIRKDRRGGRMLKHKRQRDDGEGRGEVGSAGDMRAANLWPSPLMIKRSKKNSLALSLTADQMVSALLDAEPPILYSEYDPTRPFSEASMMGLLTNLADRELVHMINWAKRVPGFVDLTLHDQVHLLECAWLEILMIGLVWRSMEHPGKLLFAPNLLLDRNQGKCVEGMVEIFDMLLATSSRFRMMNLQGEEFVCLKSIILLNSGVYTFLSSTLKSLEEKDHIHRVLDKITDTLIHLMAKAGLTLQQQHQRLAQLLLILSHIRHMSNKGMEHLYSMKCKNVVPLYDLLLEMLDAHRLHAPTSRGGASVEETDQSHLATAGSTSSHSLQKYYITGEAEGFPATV

CCCSC(=O)Cl
not listed: [18] | [19]
inactive: all other assays above

CCOc1nc(C(Cl)(Cl)Cl)ns1
not listed: [8] | [16] | [19]
inactive: all other assays above

N#CCBr
not listed: [8] | [18] | [19]
inactive: all other assays above

CC(C)[N+](=O)[O-]
not listed: [12] | [16] | [19]
inactive: all other assays above

COC(=O)c1ccccc1S(=O)(=O)NC(=O)Nc1nc(C)cc(C)n1
not listed: [8] | [12] | [18] | [19]
inactive: all other assays above

CCCSP(=O)(OCC)Oc1ccc(Br)cc1Cl (stereo unspecified)
not listed: [12] | [19]
inactive: all other assays above

CC1CN1P(=O)(N1CC1C)N1CC1C (stereo unspecified)
not listed: [18] | [19]
inactive: all other assays above

CN(C)CCc1ccc(O)cc1
not listed: [8] | [12]
inactive: all other assays above

Source: PubChem BioAssay (Tox21)
